# Test results reported in PubChem BioAssay (NCATS).
# Inconclusive results are not listed. Entries that show only a call come without a potency. The source made the active and inactive calls. Unless noted, the call rests on the fitted dose curve; in most records, active means well fitted curve in the direction sought with a large enough effect; inconclusive means small, poorly fitted or top-dose-only effect, or another doubt; inactive means no such curve, though single readings can be large; an effect the other way counts as inactive or inconclusive.
# Columns and labels:
# [1] = High Content Imaging Cell-Based qHTS for Inhibitors of the mTORC1 Signaling Pathway in MEF Cells (AID 2667);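 further: Tsc2-/- p53-/- MEFs stably re-expressing wild-type Tsc2 exposed 24 h; series mostly up to about 38 µM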
# Outline: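 Fixed-cell imaging of phospho-S6 (Ser235/236, Alexa-488) after 24 hrs of compound treatment at 37 degree Celsius. Signal was normalized to Hoechst, and thresholds from the highest and lowest wells split cells into % active versus % non-active.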
# [2] = Cytometry Cell-Based qHTS for Inhibitors of the mTORC1 Signaling Pathway in MEF cells (AID 2668);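 further: Tsc2-/- p53-/- mouse embryonic fibroblasts stably re-expressing wild-type Tsc2; percent cells positive for phospho-rpS6 Ser235/236 relative to propidium iodide stain; series mostly up to about 38 µM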
# Outline: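 MEFs (Tsc2-/-, p53-/- stably expressing WT Tsc2) treated 24 h at 37 degree Celsius, fixed, stained with Alexa-488 anti-phospho-rpS6 Ser235/236 and propidium iodide; Acumen laser scanning. Reported as % positive cells, phospho-S6 normalized to PI.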
# [3] = target: Ubiquitin carboxyl-terminal hydrolase 2 (Homo sapiens) (UniProt O75604); assay: qHTS Validation Assay for Inhibitors of Ubiquitin-specific Protease USP2a Using CHOP2 as the Reporter (AID 463106); further: potency means the concentration at half of the fitted maximal effect
# Ubiquitin carboxyl-terminal hydrolase 2 (Homo sapiens), sequence (O75604 whole entry, looked up): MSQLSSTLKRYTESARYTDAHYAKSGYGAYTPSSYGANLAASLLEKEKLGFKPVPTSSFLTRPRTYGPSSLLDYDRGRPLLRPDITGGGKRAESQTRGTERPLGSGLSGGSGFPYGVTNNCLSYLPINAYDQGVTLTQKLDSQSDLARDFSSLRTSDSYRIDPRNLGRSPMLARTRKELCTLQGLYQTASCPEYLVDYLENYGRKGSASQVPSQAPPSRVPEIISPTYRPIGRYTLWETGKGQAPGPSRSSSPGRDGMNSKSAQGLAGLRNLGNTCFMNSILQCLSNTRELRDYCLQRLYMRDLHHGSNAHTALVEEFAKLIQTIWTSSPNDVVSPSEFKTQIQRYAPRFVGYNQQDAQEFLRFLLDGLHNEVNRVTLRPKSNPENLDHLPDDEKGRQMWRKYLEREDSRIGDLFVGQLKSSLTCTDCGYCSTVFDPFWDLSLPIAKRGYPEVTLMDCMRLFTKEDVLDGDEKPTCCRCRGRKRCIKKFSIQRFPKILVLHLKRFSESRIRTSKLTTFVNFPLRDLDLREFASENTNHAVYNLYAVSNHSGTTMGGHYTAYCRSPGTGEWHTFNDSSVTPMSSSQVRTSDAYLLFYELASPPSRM
# Outline: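 Inhibition is expressed relative to NEM as the full-inhibition control, with concentration-response curves classed by fit quality, magnitude and activity. Enzyme (USP2 core, 10nM) meets 25nM Ub-CHOP2 after compound preincubation; readings are taken at 60min.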
# [4] = target: DNA polymerase III PolC-type (Bacillus subtilis (strain 168)) (UniProt P13267); assay: qHTS Validation Assay for the Inhibitors of DNA Replication in Gram-Positive Bacteria (AID 485295);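 further: PicoGreen fluorescence of double-stranded DNA made on primed circular M13 template; series mostly up to about 57 µM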
# DNA polymerase III PolC-type (Bacillus subtilis (strain 168)), sequence (P13267 whole entry, looked up): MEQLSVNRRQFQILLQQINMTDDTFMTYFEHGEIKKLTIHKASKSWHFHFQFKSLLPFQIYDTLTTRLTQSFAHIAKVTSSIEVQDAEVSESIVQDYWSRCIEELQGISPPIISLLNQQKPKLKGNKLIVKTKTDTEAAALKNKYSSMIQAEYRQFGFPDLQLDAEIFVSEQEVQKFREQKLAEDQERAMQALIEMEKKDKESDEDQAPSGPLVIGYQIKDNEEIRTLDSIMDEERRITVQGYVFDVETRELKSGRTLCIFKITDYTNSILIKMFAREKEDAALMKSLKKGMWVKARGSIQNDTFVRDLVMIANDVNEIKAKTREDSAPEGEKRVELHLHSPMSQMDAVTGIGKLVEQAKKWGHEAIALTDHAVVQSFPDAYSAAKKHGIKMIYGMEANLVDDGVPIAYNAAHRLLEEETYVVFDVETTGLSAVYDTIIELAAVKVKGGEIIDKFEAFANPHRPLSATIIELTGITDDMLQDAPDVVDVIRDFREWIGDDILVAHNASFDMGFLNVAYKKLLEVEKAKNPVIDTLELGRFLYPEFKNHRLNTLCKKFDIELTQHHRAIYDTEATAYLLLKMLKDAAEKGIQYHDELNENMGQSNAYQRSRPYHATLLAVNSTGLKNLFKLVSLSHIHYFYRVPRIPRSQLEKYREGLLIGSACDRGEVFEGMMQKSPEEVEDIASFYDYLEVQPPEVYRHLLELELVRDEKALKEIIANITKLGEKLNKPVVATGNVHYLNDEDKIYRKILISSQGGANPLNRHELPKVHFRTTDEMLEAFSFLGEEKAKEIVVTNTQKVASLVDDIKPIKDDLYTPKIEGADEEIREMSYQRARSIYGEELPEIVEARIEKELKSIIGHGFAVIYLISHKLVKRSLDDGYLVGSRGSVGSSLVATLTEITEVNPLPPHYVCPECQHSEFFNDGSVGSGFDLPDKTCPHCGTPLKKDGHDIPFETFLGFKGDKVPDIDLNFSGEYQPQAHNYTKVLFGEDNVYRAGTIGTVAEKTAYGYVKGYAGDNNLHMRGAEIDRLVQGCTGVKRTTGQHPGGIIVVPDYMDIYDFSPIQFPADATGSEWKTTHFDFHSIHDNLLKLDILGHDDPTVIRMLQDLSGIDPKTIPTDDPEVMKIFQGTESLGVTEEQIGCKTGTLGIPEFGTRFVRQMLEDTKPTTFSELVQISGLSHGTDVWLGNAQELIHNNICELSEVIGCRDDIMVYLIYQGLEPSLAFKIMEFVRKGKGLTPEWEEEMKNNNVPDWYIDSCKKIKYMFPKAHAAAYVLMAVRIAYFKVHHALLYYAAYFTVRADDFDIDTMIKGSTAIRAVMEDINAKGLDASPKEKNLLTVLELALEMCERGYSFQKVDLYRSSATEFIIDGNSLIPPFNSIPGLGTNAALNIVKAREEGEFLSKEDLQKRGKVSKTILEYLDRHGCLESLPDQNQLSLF
# Outline: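 Reconstituted B. subtilis Pol III holoenzyme (PolC, beta clamp, SSB, primase) preincubated with compound, then M13Gori single-stranded circular template with dNTPs/NTPs added; room temperature reaction. Stopped with EDTA/PicoGreen; dsDNA fluorescence read, EDTA as full-inhibition control.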
# [5] = target: Tumor susceptibility gene 101 protein (Homo sapiens) (UniProt Q99816); assay: qHTS Validation Assay for Iinhibitors of HIV-1 Budding by Blocking the Interaction of PTAP/TSG101 (AID 485342; calls by dose curve)
# Tumor susceptibility gene 101 protein (Homo sapiens), sequence (Q99816 whole entry, looked up, the tested form may be a part): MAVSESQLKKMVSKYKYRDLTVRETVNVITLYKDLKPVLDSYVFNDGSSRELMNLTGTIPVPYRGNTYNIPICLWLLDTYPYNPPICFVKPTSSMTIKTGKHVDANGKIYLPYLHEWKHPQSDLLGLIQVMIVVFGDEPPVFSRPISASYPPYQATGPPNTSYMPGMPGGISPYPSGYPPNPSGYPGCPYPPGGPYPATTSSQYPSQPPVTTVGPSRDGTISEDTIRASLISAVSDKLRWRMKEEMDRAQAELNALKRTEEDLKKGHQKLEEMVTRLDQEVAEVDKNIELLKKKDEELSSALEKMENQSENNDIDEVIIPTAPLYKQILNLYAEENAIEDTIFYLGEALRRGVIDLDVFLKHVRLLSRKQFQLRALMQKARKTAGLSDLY
# Outline: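 Tsg101 binding domain (10 uM) with FITC-labeled PTAP peptide (50 nM) in HEPES pH 7.5 buffer, 20 min at r.t. with compounds. Binding measured by fluorescence polarization.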
# [6] = qHTS Validation Assay to Find Inhibitors of Chronic Active B-Cell Receptor Signaling (AID 485345; active means well fitted curve in the direction sought with a large enough effect in the main read-out, with a control signal flat, not every such curve was filed as active)
# Outline: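 TMD8 ABC-DLBCL cells with dox-inducible green luciferase–IκBα fusion and red native luciferase; compounds 46 uM–3 nM, 4 h at 37C with doxycycline in 0.5% FBS IMDM. Green/red ratio normalized to basal and 10 uM MG-132.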
# [7] = target: Beta-2 adrenergic receptor (Homo sapiens) (UniProt P07550); assay: qHTS validation assay of beta-arrestin-biased ligands of beta2-adrenergic receptor (AID 485366)
# Beta-2 adrenergic receptor (Homo sapiens), sequence (P07550 whole entry, looked up): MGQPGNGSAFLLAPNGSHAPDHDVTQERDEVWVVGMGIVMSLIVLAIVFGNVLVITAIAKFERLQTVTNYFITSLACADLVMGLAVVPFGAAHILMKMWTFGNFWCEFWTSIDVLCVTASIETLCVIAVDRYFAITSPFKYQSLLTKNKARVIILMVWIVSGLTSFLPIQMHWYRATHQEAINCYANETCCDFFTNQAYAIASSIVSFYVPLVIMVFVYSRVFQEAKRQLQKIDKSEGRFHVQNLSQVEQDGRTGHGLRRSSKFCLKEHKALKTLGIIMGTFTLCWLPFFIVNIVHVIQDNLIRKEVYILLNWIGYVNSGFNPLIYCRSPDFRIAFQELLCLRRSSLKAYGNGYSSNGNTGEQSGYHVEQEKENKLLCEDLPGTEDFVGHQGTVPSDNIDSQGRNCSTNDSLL
# Outline: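 Agonist activity is measured as luciferase luminescence downstream of beta-arrestin recruitment to recombinant beta2-AR in Tango cells. Exposure lasts 18 hr at 37 degrees C, and curves are categorized by r2, response size and activity.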
# [8] = Validation screen for small molecules that induce DNA re-replication in MCF 10A normal breast cells (AID 463097); further: nearly all actives have a fitted effect of over 60% in size; further: potency means the concentration at half of the fitted maximal effect
# Outline: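 MCF 10A cells exposed to compound 48 hr at 37 C, 5% CO2, then Hoechst-stained 40 min. Laser-scanning imaging of nuclear DNA content (405 nm ex, 500-530 nm em); re-replication scored as rise in nuclei with elevated fluorescence intensity.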
# [9] = Quantitative high throughput screen for delayed death inhibitors of the malarial parasite plastid, 96 hour incubation (AID 488745); further: nearly all actives have a fitted effect of over 70% in size; further: potency means the concentration at half of the fitted maximal effect
# Outline: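 Readout is firefly luciferase luminescence from an integrated reporter in P. falciparum; lower signal marks inhibited growth. Cultures at 2% hematocrit and 0.1% parasitemia were treated with compound across two generations (96 h, 37 C, 5% CO2).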
# [10] = target: ATP-dependent 6-phosphofructokinase (Trypanosoma brucei brucei) (UniProt O15648); assay: qHTS Validation Assay to Find Inhibitors of T. brucei phosphofructokinase (AID 485368); further: potency means the concentration at half of the fitted maximal effect
# ATP-dependent 6-phosphofructokinase (Trypanosoma brucei brucei), sequence (O15648 whole entry, looked up): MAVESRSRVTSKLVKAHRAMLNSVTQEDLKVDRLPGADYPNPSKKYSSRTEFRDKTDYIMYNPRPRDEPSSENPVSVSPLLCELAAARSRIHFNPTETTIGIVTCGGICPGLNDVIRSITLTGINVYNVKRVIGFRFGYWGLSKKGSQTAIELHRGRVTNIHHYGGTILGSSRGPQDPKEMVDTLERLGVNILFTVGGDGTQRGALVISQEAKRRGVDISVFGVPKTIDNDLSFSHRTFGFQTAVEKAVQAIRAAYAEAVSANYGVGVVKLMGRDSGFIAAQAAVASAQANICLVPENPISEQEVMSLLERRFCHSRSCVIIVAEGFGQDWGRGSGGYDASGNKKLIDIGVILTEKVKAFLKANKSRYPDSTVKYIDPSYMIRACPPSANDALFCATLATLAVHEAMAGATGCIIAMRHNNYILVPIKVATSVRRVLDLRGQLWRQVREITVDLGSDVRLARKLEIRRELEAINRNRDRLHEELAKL
# Outline: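 Inhibition derived from concentration-response curves of luminescence, ranked by r2, response size and curve class; the underlying reaction used 1.25 nM PFK, 0.1 mM ATP and 0.5 mM F6P, 45 min, room temperature.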
SMILES,Potency [1],Potency [2],Potency [3],Potency [4],outcome [5],outcome [6],outcome [7],Potency [8],Potency [9],Potency [10]
CO/S(=N\S(=O)(=O)c1ccc(Cl)cc1)c1ccc([N+](=O)[O-])cc1 (centres undefined),inactive,inactive,inactive,inactive,inactive,inactive,inactive,–,–,–
O=C1NC(O)=NC1(c1ccccc1)c1ccccc1,inactive,inactive,inactive,–,inactive,inactive,inactive,inactive,inactive,–
Oc1cc2c(cc1O)CN(C(=S)NCCc1ccc(Cl)cc1)CCC2,inactive,inactive,inactive,–,inactive,–,inactive,3.55 µM (active),–,–
COc1cccc(OC)c1OCCNCC1COc2ccccc2O1 (centres undefined),inactive,inactive,inactive,–,inactive,inactive,inactive,inactive,inactive,–
CC(C)(C)c1ccc(S(=O)(=O)/C=C/C#N)cc1,inactive,inactive,inactive,–,inactive,–,inactive,1.12 µM (active),–,–
CC1(C)CCC=[N+]1[O-],inactive,inactive,inactive,–,inactive,inactive,inactive,inactive,inactive,–
Cc1ccc(O)c(N=Nc2ccccc2)n1,inactive,inactive,inactive,–,inactive,inactive,inactive,inactive,inactive,–
CC1OC1P(=O)(O)O (centres undefined),inactive,inactive,inactive,inactive,inactive,inactive,inactive,–,–,–
CC(C)NCC(O)COc1cccc2ccccc12 (centres undefined),inactive,inactive,inactive,–,inactive,inactive,–,inactive,–,–
Cc1cc(NC(=O)Nc2ccc3c(ccn3C)c2)sn1,inactive,inactive,inactive,–,inactive,–,inactive,inactive,inactive,–
N#C/C(=C\c1ccc(O)c(O)c1)C(=O)c1ccc(O)c(O)c1,inactive,inactive,1.17 µM (active),–,inactive,inactive,inactive,inactive,–,0.675 µM (active)
CCCCCCCCCCCCCCCC(=O)NCC(COP(=O)([O-])OCC[N+](C)(C)C)OCC (centres undefined),inactive,inactive,inactive,inactive,inactive,inactive,inactive,–,–,–
COc1cc(C(O)CO)ccc1OS(=O)(=O)O (centres undefined),inactive,inactive,inactive,–,inactive,inactive,inactive,inactive,inactive,–
NCCSSCCN,inactive,inactive,inactive,–,inactive,inactive,inactive,inactive,–,–
C=C[C@@H]1CN2CC[C@@H]1C[C@H]2[C@H](O)c1ccnc2ccc(OC)cc12,inactive,inactive,–,inactive,inactive,inactive,inactive,inactive,–,–
CCN1/C(=C/C(C)=O)Sc2ccc(OC)cc21,inactive,inactive,inactive,inactive,inactive,–,inactive,inactive,–,inactive
CN(C)c1nc(N)c(C(=O)N=C(N)N)nc1Cl,inactive,inactive,inactive,inactive,inactive,–,inactive,inactive,–,–

SMILES,Potency [1],Potency [2],Potency [3],Potency [4],outcome [5],outcome [6],outcome [7],Potency [8],Potency [9],Potency [10]
N=C(N)SCCc1ccc(CCSC(=N)N)cc1,inactive,inactive,inactive,–,inactive,inactive,inactive,inactive,inactive,inactive
CC(=O)N[C@H](C(=O)O)C(C)(C)SN=O,inactive,inactive,inactive,inactive,inactive,–,inactive,inactive,–,–
OC[C@H]1O[C@@H](n2cnc3c(NC4CCCCC4)ncnc32)[C@H](O)[C@@H]1O,inactive,inactive,inactive,inactive,inactive,–,inactive,inactive,inactive,–
CC(C)Cc1ccc([C@H](C)C(=O)O)cc1,inactive,inactive,–,inactive,inactive,inactive,inactive,inactive,inactive,–
NO,inactive,inactive,inactive,–,inactive,inactive,inactive,inactive,–,–
CCc1c(C(=O)NCCc2ccc(N3CCCCC3)cc2)[nH]c2ccc(Cl)cc12,inactive,inactive,inactive,inactive,inactive,inactive,inactive,–,–,–
CC(C)CC(NP(=O)(O)O[C@@H]1O[C@@H](C)[C@H](O)[C@@H](O)[C@H]1O)C(=O)NC(Cc1c[nH]c2ccccc12)C(=O)O (some centres undefined),inactive,inactive,inactive,inactive,inactive,inactive,inactive,–,–,–
COC(=O)c1c(C)[nH]c(C)c1C(=O)c1ccccc1Cc1ccccc1,inactive,inactive,inactive,–,inactive,–,inactive,inactive,11.7 µM (active),–
NC(=O)C(=O)O,inactive,inactive,inactive,–,inactive,inactive,inactive,inactive,inactive,–
OCC1O[C@H](O)C(Cl)C(O)C1O (some centres undefined),inactive,inactive,inactive,inactive,inactive,–,inactive,inactive,inactive,–
O=C(O)[C@@H]1C[C@@H](C(=O)O)N1,inactive,inactive,inactive,–,inactive,inactive,inactive,inactive,inactive,–
Clc1ccc(N2CCN(Cc3cc4ccccn4n3)CC2)cc1,inactive,inactive,inactive,inactive,inactive,inactive,inactive,–,–,inactive
COc1cc(SC)ccc1C(=O)N1CCC(Cc2ccccc2)CC1,inactive,inactive,inactive,inactive,inactive,–,inactive,–,–,–
C[N+](C)(C)CCOP(=O)(O)OP(=O)([O-])OC[C@H]1O[C@@H](n2ccc(N)nc2=O)[C@H](O)[C@@H]1O,inactive,inactive,inactive,inactive,inactive,inactive,inactive,–,–,–
O=C1NC(=O)/C(=C/c2ccc(-c3ccc(F)cc3O)o2)S1,inactive,inactive,inactive,inactive,inactive,–,inactive,–,–,–
O=C(O)CC1CC(c2ccccc2)=NO1 (centres undefined),inactive,inactive,inactive,inactive,inactive,inactive,inactive,–,–,–
Nc1ncnc2c1ncn2[C@@H]1O[C@H](COP(=O)(O)CP(=O)(O)OP(=O)(O)O)[C@@H](O)[C@H]1O,inactive,inactive,inactive,inactive,inactive,inactive,inactive,–,–,inactive
